PP1 inh: blocks human PP1-alpha phosphatase, a PP5 counter-screen; P62136; purified PP1alpha, OMFP fluorescence; inhibition, % at 6.7 µM; 320,000 compounds, 0.9% hits;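 active = inhibition above the mean inhibition of all tested compounds plus 3 SD, computed separately for each screening campaign, cut at about 15% in these data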
TMEM16A act: activates or potentiates the mouse TMEM16A chloride channel; 340,000 compounds, 0.3% hits; AID 623877; Q8BHY3; HEK293 TMEM16A/YFP-H148Q/I152L, iodide quench fluorescence; hits give low values; B-score at 10 µM;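 active = fluorescence-ratio B-score plate-corrected deviation score at least 3 library SD below zero, with starting fluorescence score within 5 deviations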;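 also: channel opened by trigger with iodide after compound preincubation; score built on the fluorescence ratio of max minus min over baseline; more negative score means more quench and so TMEM16A activation or potentiation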
PP5 inh: inhibitors of human protein phosphatase 5 (PP5) | purified PP5c, OMFP substrate fluorescence | inhibition, % at 6.7 µM | 320,000 compounds, 0.18% hits | P53041;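 active = inhibition above the campaign's mean inhibition across all tested compounds plus 3 SD, cut at about 9.5% in these data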;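 also: 0% = DMSO only and 100% = 100 µM cantharidin control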
ANO1 block: inhibitors of mouse TMEM16A calcium-activated chloride channel; Q8BHY3; HEK293 TMEM16A/YFP iodide influx fluorescence, ionomycin; normalized B-score (activity score, 25-100; higher = stronger inhibition) at 10 µM; 310,000 compounds, 1.2% hits;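 active = ratio plate-corrected score three or more library SD toward inhibition, starting fluorescence score within five deviations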;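 also: score derived from kinetic fluorescence span divided by baseline fluorescence per well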
PREPL inhibitor: inhibitors of human prolyl oligopeptidase-like enzyme PREPL. Q4J6C6. recombinant PREPL, fluorescence polarization activity-based probe. inhibition, % at 5.96 µM. 320,000 compounds, 0.68% hits. AID 2751;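 also: 0% = enzyme with DMSO and 100% = wells lacking enzyme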
FID counter: displaces DNA intercalator in HCV helicase counter-screen; DNA fluorescent intercalator displacement, fluorescence; inhibition, % at 7.9 µM; 290,000 compounds, 0.17% hits; AID 1845; in the data active = inhibition above about 37%;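 also: 0% = vehicle and 100% = reference compound; higher means more ethidium bromide displaced from hairpin DNA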
PREPL inh cf: human PREPL inhibition, confirmation; shares compounds with PREPL inhibitor; recombinant PREPL, fluorescence polarization activity probe; inhibition, % at 5.96 µM; 2,000 compounds, 67% hits; AID 2803;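 also: 0% = protein with DMSO and 100% = wells lacking protein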
Starred values were filed as active, the others as inactive; i = inactive; . = no result given. A selection: hits, their analogues and other compounds. The true share with any hit is near 2.7%. Rule as the data show it, unless noted: active = inhibition above about 43%; inactive = the rest.

SMILES	PP1 inh	TMEM16A act	PP5 inh	ANO1 block	PREPL inhibitor	FID counter	PREPL inh cf
Cc1ccc(-n2cccc2C(=S)N=P(N(C)C)(N(C)C)N(C)C)cc1	0	i	1	i	44*	-5	37
CC1CCCCC1NC(=O)COC(=O)c1ccc2c(=O)n3c(nc2c1)CCC3 (stereo not drawn)	.	i	.	.	11	.	.
Cc1cc(C(=O)CN2C(=O)C(=O)N(Cc3ccco3)C2=O)c(C)n1CCc1ccccc1	3	i	-1	.	1	.	.
O=C(C[C@@H]1C/C=C\C[C@@H](Cc2ccc(F)cc2)C(=O)OC[C@@H](Cc2c[nH]c3ccccc23)NC1=O)NCCO	.	i	.	.	54*	.	47*
O=C(O)C1CCN(C(=O)CSc2nc3ccccc3s2)CC1	-2	i	0	i	1	-7	.
CCS(=O)(=O)C1=NSC2=NC(=O)/C(=C\c3ccc(OC(=O)c4ccco4)c(OC)c3)C(=N)N21	1	i	0	i	53*	-43	77*
Cc1ccc(CCNc2ncnc(Cl)c2N)cc1	.	i	.	.	.	.	.
COc1ccc(C2CC(C(F)(F)F)n3nc(C(=O)Nc4ccc5c(c4)OCO5)cc3N2)cc1 (stereo not drawn)	3	i	4	i	49*	-19	38
Cn1ccc2cc(-c3ccc4ncnc(NCc5cccs5)c4c3)ccc21	.	i	.	.	50*	.	41
CC(C)Nc1nnc(SCC(=O)Nc2ccc3c(c2)C(=O)c2ccccc2C3=O)s1	4	i	2	i	44*	6	52*
O=C(NCCC1=CCCCC1)C1CCN(C(=O)c2ccc(Br)cc2)CC1	-1	i	2	i	9	-34	.
Cc1cc(C)c2nc(C)cc(N/N=C/c3ccc(O)cc3)c2c1	8	i	9	i	72*	48*	68*
C[C@@H]1NC(=O)[C@H](CCCN=C(N)N)NC(=O)c2cc([N+](=O)[O-])cc(I)c2NCCC[C@@H](C(N)=O)NC1=O	4	i	2	i	43*	17	22
Cc1ccsc1C(=O)Nc1ccc(F)c([N+](=O)[O-])c1	1	i	0	i	45*	6	38
C#CCOCCOCCOCCNc1nc(N2CCN(C(=O)[C@H](CCCCN)n3cc(C(N)CC(C)C)nn3)CC2)nc(N2CCN(C(=O)[C@H](CCC(=O)O)n3cc(C(N)[C@H](C)CC)nn3)CC2)n1 (stereo partly drawn)	4	i	1	i	1	30	.
Oc1ccccc1N=N/C(=N/Nc1ccccc1O)c1ccccc1	0	i	0	i	1	.	.
CC(Oc1ccc(Cl)cc1)C(=O)NCC1CCCO1 (stereo not drawn)	-2	i	2	i	-8	-6	.
CCOc1cc(/C=C2/SC(=S)NC2=O)ccc1OC(=O)c1ccco1	10	i	2	i	66*	-16	67*
Cc1ccc(OCCOCCn2cnc3ccccc3c2=O)cc1C	-2	.	1	i	-7	-20	.
COc1ccc(Nc2cc(C(=O)NCCCN3CCOCC3)c3ccccc3n2)cc1	1	i	2	i	7	18	.
CCOC(=O)c1ccc[n+](C(C)C(=O)c2ccc(-c3ccccc3)cc2)c1 (stereo not drawn)	0	i	1	i	61*	-4	48*
Oc1ccc(/C=N/Nc2cc(N3CCOCC3)nc(N3CCOCC3)n2)cc1	-2	i	6	i	29	-15	.
Cc1c(/C(O)=C2\C(=O)C(=O)N(CCCN(C)C)C2c2ccco2)cnn1-c1ccccc1 (stereo not drawn)	.	i	.	.	.	.	.
CC(=O)NC1C(=O)N(CCN2CCOCC2)c2ccc(Cl)cc21 (stereo not drawn)	.	i	.	i	.	3	.
COc1ccc2c(c1)CCc1cc(C(=O)N3CCN(c4ccc(N5CCOCC5)nn4)CC3)sc1-2	9	i	1	i	53*	-21	56*
